# Measurements taken from PubChem BioAssay.
# Inconclusive results are not listed. Active and inactive are the calls of the source.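 How the source made its calls, unless noted: active means GFP response below 50% of the DMSO control; inconclusive means fewer than 70 events counted for a yeast strain; inactive means the rest.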
# What was measured:
# [1] = RPL19A-GFP modulators, yeast TOR pathway, confirmation, cell-based, S. cerevisiae, flow cytometry, cherry picks, mother/daughter gates (AID 2270); details: S. cerevisiae RPL19A-GFP strain, 3 h, at 10 µM, stronger effect = lower value, 100 = same GFP as DMSO wells
# [2] = LAP4-GFP expression modulators in yeast, confirmation, cell-based, cherry picks, flow cytometry, mother/daughter gates (AID 2271;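 active means GFP response above 150% of the DMSO control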;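 further: ratio of sample to DMSO plate mean so 100% equals DMSO level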); details: S. cerevisiae LAP4-GFP strain, 3 h, at 10 µM, stronger effect = higher value
# [3] = modulators of CIT2-GFP expression in yeast, confirmation, S. cerevisiae, GFP fusion, cherry picks, mother/daughter gates (AID 2274;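 active means GFP response above 150% of the DMSO level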); details: S. cerevisiae CIT2-GFP strain, flow cytometry, 3 h, at 10 µM, stronger effect = higher value
# [4] = yeast TOR pathway RPL19A-GFP modulators, primary screen, cell-based, S. cerevisiae, multiplex flow cytometry (AID 1862; in the data active means percent of DMSO control GFP below about 86%;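 further: lower values mimic rapamycin by blocking the RPL19A rise seen in DMSO cells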); details: S. cerevisiae RPL19A-GFP strain, flow cytometry fluorescence, 3 h; at 10 µM; stronger effect = lower value
# [5] = modulators of CIT2-GFP expression in yeast, primary screen, S. cerevisiae, GFP fusion, multiplex flow cytometry (AID 1870;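 active means percent response above a set limit, the screen-wide mean plus 3 SD, cut at about 130% in these data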;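 further: barcoded CIT2-GFP strain pooled with four other GFP strains with rapamycin as positive control; median GFP fluorescence per well over plate mean of DMSO wells so 100% = DMSO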); details: 3 h, at 10 µM, stronger effect = higher value
# [6] = modulators of LAP4-GFP expression in yeast, primary screen, S. cerevisiae, multiplex flow cytometry (AID 1873;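 active means GFP signal, as percent of the solvent control, above the screen mean plus 3 SD, about 149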); details: 3 h, at 10 µM, stronger effect = higher value
# [7] = inhibitors of CD8+ T cell-vesicle binding, pilot screen, LFA-1/ICAM-1 modulator project, MLPCN validation set, flow cytometry (AID 2523;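 active means response below a set limit, under 55% cells CD8-positive and vesicle-bound, and CD8 cells' 90th-percentile brightness under 279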;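 on vesicle binding response: mean PE anti-B7-1 fluorescence of CD8+ cells relative to row control; 100% = QL9-loaded vesicles with DMSO vehicle in the same plate row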); details: 2C mouse CD8+ T cells, at 7 µM, stronger effect = lower value; double positive events: measured here: CD8+/vesicle+ event percentage
# [8] = target: Integrin beta-1 (Homo sapiens) + Integrin alpha-4 (Homo sapiens) (UniProt P13612+P05556); experiment: inhibition of HUTS-21 binding to VLA-4, pilot screen, VLA-4 allosteric modulator project, U937 cells, HUTS-21 mAb, flow cytometry, validation set (AID 2674;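 active means inhibition above 50%, about 3 SD of the validation set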;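 further: antibody binding induced by the VLA-4 ligand LDV present at three times its Kd; 0% = LDV ligand with antibody and no compound and 100% = antibody without LDV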); details: HUTS-21 LIBS mAb binding, at 6.7 µM, stronger effect = higher value
# [9] = superoxide lowering in aged yeast cells, pilot screen, validation compound set (AID 2706;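 active means superoxide response below 65% of plate, a cut near 3 SD across the whole screen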;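 further: yeast exposed to compound for one week at 30 degrees C before staining; 100% = mean of all compound wells on the same plate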); details: S. cerevisiae aging, superoxide DHE fluorescence; at 10 µM; stronger effect = lower value
# [10] = target: Beta-adrenergic receptor kinase 1 (Homo sapiens) (UniProt P25098); experiment: GRK2 binders displacing RNA aptamer, biochemical, validation, human GRK2, bead flow cytometry (AID 488806;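 active means aptamer binding inhibition above 30%, about 3 SD of noise from non-fluorescent compounds; inactive means inhibition at or below 30%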); details: bead-bound GRK2, FAM-aptamer displacement, at 10 µM, stronger effect = higher value
# [11] = target: Beta-2 adrenergic receptor (Homo sapiens) (UniProt P07550); experiment: beta2AR agonists driving receptor internalization, pilot screen, cell-based, FAP fluorogen, flow cytometry, validation set (AID 504459;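 active means percent response above 42, roughly 3 SD of non-fluorescent test compounds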;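 further: agonist-driven loss of surface beta2AR via internalization measured by FAP dye flow cytometry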); details: Am2.2-beta2AR cells, FAP surface receptor flow cytometry; at 10 µM; stronger effect = higher value
# [12] = target: AP-2 complex subunit beta (Homo sapiens) (UniProt P63010); experiment: inhibitors of arrestin peptide binding to AP2, pilot screen, biochemical, validation set, GST-AP2 beads, flow cytometry (AID 504541;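 active means inhibition above 54%, about 3 SD of non-fluorescent compounds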;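 further: AP2 carries R879A mutation and is captured from E. coli lysate; bead-bound FITC arrestin peptide fluorescence measuring arrestin peptide binding to AP2; 0% = DMSO wells and 100% = excess unlabeled arrestin peptide control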); details: FITC arrestin peptide, at 10 µM, stronger effect = higher value
# [13] = yeast V-ATPase proton transport modulators, S. cerevisiae, pHLuorin, HTS validation (AID 504600; in the data active means response above about 15%;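 further: plate controls were DMSO for no effect and reference compound for full effect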); details: S. cerevisiae pHLuorin cytosolic pH, at 10 µM, stronger effect = higher value
# [14] = system: anti-desmoglein-3 scFv antibody binding to human DSG3; experiment: inhibitors of anti-DSG3 scFv binding to DSG3, pilot screen, biochemical, validation compound set, bead-based, flow cytometry (AID 588368;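 active means binding below the plate cutoff, the plate median minus 3 SD, with a reading above zero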;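 further: signal is the median channel fluorescence of bead-bound GFP antibody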); details: Protein G beads, DSG3-Fc, scFv-GFP binding, at 10 µM, stronger effect = lower value
# [15] = system: Botulinum neurotoxin type F light chain protease (Clostridium botulinum); experiment: Botulinum neurotoxin type F light chain protease inhibition, multiplex microsphere flow cytometry, validation set (AID 588459; call rule not given here); details: multiplex microsphere protease substrate cleavage assay, at 10 µM, stronger effect = higher value
# [16] = target: Botulinum neurotoxin type A (Clostridium botulinum) (UniProt P0DPI0); experiment: BoNT/A light chain protease inhibitors, biochemical, multiplex microsphere flow cytometry, validation set (AID 588460; call rule not given here); details: at 10 µM, stronger effect = higher value
# [17] = target: Lethal factor (Bacillus anthracis) (UniProt P15917); experiment: Lethal factor protease inhibitors, Bacillus anthracis, multiplex microsphere cleavage assay, validation set (AID 588461; call rule not given here); details: flow cytometry, at 10 µM, stronger effect = higher value
# [18] = inhibitors of fungal efflux pumps CDR1, CDR2, MDR1, pilot screen, validation compound set, multiplex, phenotypic (AID 588506;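 active means efflux inhibition above 0.42, the validation set average plus 4 SD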;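 further: Nile Red retained in cells so higher fluorescence means more efflux inhibition; 0 = negative control wells and 1 = enniatin B 25 µM full block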); details: S. cerevisiae pump-expressing triplex, Nile Red efflux flow cytometry; at 10 µM; stronger effect = higher value
# [19] = target: ATP-binding cassette sub-family B member 6 (Homo sapiens) (UniProt Q9NP58); experiment: ABCB6 transporter inhibitors, pilot screen, K562-ABCB6 cells, flow cytometry, validation set (AID 588550;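 active means inhibition above the screen-wide mean plus 3 SD, about 51%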;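 further: 0% = DMSO wells and 100% = benzethonium chloride 70 µM positive control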); details: K562-ABCB6 porphyrin accumulation, 1 h, at 10 µM, stronger effect = higher value
# [20] = promoters of myeloid differentiation in arrested cells, primary screen, cell-based, GFP/MAC1 double positive, flow cytometry, validation set (AID 588685;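 active means differentiation response of at least 50%, scaled between solvent and reference control, from cells with both markers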;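 further: compound exposure lasts four days before antibody staining and flow analysis; 0% = DMSO wells and 100% = 5 µM fulvestrant positive control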); details: ER-HoxA9 marrow cells, stronger effect = higher value
# [21] = measured here: daughter cell gate
# [22] = measured here: mother cell gate
# [23] = measured here: daughter cell gate response
# [24] = measured here: mother cell gate response
# Sequence of Beta-adrenergic receptor kinase 1 (Homo sapiens) (P25098 whole entry, looked up): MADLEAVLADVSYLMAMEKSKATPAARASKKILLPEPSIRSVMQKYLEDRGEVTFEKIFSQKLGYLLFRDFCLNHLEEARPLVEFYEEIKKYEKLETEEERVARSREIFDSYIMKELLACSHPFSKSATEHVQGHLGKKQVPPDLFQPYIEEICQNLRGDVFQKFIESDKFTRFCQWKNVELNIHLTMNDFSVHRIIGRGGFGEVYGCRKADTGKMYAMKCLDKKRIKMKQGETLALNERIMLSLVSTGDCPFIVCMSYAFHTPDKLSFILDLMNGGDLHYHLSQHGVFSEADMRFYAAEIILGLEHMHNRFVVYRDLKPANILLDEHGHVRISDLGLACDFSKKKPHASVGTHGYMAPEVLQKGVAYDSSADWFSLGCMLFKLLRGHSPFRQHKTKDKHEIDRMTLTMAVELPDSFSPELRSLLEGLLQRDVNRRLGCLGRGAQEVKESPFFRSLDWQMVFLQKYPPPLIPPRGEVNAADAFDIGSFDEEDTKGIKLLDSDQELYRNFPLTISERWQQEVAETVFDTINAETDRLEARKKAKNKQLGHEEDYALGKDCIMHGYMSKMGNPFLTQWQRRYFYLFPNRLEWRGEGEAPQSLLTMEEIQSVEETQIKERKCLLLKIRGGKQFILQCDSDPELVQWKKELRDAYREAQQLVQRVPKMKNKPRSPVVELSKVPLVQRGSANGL
# Sequence of Lethal factor (Bacillus anthracis) (P15917 whole entry, looked up): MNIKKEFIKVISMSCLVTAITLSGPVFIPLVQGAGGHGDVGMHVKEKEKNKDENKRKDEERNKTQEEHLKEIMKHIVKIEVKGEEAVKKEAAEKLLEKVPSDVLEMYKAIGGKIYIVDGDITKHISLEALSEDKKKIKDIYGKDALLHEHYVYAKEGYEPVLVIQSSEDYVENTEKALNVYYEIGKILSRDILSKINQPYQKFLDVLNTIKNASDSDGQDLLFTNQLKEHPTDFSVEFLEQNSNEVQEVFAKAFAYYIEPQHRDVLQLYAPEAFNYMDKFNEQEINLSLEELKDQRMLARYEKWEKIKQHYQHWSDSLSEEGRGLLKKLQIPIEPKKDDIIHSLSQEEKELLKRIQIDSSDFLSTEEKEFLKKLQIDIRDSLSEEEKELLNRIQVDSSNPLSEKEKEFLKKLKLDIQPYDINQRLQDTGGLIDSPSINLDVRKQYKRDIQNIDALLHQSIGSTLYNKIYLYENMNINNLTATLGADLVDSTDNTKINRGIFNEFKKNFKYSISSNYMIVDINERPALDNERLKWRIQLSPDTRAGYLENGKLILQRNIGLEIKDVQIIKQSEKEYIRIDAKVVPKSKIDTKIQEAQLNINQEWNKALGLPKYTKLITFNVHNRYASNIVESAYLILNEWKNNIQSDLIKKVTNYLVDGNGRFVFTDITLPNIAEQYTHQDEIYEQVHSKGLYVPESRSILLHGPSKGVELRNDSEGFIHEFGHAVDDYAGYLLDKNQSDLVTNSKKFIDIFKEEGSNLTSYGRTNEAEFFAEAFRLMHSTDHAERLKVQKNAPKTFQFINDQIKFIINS
# Sequence of Beta-2 adrenergic receptor (Homo sapiens) (P07550 whole entry, looked up): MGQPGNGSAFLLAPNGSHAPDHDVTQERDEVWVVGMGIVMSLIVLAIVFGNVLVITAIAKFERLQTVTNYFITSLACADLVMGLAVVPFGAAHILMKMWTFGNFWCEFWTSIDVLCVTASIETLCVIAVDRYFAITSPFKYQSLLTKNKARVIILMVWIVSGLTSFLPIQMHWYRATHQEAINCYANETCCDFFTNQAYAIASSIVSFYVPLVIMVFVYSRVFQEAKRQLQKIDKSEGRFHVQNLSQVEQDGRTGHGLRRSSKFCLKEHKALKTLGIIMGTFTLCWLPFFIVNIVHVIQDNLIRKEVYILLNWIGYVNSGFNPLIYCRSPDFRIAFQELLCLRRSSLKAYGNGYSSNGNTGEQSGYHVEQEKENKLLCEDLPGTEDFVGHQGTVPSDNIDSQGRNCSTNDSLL
# Sequence of Botulinum neurotoxin type A (Clostridium botulinum) (P0DPI0 whole entry, looked up): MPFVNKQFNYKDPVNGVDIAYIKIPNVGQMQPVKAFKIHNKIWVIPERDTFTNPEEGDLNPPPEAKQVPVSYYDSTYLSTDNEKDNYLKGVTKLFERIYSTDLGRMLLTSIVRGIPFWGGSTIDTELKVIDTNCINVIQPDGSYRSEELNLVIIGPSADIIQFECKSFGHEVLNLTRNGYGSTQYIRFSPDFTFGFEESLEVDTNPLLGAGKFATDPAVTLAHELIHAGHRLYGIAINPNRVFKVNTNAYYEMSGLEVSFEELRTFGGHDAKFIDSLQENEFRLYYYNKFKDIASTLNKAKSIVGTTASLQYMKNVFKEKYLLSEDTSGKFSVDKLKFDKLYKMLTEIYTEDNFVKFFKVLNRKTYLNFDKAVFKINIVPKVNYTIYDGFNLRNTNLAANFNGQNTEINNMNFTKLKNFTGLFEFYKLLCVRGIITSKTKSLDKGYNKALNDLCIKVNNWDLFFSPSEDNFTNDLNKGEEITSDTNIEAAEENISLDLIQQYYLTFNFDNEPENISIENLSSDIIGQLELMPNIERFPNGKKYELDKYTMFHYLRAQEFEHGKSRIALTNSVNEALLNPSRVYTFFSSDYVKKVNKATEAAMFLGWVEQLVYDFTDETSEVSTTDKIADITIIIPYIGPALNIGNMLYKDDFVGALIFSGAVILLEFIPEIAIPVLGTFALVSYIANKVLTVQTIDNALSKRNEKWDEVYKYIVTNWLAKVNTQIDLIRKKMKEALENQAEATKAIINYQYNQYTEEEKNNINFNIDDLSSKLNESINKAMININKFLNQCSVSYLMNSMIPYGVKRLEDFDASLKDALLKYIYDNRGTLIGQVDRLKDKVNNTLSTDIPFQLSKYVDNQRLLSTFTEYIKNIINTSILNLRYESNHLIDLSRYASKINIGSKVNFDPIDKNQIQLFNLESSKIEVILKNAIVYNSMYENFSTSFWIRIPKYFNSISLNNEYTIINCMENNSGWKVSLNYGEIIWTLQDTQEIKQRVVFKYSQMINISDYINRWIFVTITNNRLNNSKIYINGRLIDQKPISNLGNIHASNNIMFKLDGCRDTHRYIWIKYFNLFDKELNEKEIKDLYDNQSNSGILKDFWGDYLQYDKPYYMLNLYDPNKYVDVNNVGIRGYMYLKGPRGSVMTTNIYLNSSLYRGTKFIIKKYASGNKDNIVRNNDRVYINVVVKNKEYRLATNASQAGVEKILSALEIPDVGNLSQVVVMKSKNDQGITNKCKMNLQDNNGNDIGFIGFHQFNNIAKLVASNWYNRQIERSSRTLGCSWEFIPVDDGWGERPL
# Sequence of AP-2 complex subunit beta (Homo sapiens) (P63010 whole entry, looked up, one chain of several): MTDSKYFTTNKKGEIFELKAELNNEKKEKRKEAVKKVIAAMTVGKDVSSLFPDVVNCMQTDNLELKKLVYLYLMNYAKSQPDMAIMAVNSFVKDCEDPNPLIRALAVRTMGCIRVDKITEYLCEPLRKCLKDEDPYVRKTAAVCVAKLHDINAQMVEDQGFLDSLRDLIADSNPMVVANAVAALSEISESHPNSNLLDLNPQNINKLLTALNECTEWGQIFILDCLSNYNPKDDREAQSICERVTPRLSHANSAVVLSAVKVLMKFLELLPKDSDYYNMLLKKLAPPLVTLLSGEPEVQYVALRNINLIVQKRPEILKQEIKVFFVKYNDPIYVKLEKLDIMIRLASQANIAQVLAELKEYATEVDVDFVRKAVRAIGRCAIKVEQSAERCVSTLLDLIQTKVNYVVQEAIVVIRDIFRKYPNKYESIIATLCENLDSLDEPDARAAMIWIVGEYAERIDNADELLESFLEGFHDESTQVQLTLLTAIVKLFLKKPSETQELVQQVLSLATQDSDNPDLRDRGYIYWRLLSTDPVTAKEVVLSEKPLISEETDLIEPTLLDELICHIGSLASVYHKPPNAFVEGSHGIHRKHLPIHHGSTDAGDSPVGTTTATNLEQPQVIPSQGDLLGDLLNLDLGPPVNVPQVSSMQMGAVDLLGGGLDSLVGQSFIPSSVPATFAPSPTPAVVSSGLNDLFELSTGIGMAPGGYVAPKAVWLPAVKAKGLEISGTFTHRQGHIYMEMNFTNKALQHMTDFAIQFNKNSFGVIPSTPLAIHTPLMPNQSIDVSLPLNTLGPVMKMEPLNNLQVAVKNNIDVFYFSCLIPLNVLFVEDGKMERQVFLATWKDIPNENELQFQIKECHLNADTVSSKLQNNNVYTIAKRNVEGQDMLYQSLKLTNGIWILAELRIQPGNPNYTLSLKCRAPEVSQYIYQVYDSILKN
# Sequence of ATP-binding cassette sub-family B member 6 (Homo sapiens) (Q9NP58 whole entry, looked up): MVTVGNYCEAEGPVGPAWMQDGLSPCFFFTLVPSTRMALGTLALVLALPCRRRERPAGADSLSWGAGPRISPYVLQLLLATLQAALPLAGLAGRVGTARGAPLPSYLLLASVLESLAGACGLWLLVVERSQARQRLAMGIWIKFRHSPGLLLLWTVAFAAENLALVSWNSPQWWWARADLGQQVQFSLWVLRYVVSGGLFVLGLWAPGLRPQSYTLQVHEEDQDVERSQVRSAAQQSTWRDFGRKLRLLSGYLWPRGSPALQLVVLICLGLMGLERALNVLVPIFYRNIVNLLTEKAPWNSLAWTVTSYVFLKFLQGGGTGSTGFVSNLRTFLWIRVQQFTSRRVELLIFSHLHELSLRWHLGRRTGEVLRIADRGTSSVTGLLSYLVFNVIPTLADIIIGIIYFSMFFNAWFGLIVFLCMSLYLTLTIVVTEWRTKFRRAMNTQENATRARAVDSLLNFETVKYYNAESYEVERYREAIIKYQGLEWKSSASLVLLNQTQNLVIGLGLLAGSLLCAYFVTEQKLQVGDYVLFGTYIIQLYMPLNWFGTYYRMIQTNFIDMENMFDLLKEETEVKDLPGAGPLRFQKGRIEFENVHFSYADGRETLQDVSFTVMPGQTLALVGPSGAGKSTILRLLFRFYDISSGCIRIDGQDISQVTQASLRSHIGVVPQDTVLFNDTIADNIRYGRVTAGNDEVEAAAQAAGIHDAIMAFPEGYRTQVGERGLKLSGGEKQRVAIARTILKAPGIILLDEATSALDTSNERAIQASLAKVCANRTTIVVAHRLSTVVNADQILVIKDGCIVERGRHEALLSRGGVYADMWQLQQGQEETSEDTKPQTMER
smiles,measurement,setting,value
CN1CCN(c2ccc([N+](=O)[O-])c(Sc3ccccn3)c2)CC1,GFP response vs DMSO,[1],98.4% (inactive)
same,GFP response vs DMSO,[1]; [21],98.9%
same,GFP response vs DMSO,[1]; [22],99.5%
same,GFP response relative to DMSO,[2],95.4% (inactive)
same,GFP response relative to DMSO,[2]; [23],96%
same,GFP response relative to DMSO,[2]; [24],95.1%
same,"GFP response, % of DMSO",[3],103% (inactive)
same,"GFP response, % of DMSO",[3]; [21],103%
same,"GFP response, % of DMSO",[3]; [22],102%
CC12CN3CC(C)(CN(C1)C3c1cccnc1)C2=O (configuration not stated),percent of DMSO control GFP,[4],95.2% (inactive)
same,percent response of DMSO control,[5],97.9% (inactive)
same,GFP response vs DMSO,[6],81.4% (inactive)
same,double positive events,[7],58%
same,vesicle binding response,[7],174% (inactive)
same,inhibition,[8],8.4% (inactive)
same,superoxide response (% of plate),[9],108% (inactive)
same,aptamer binding inhibition,[10],4% (inactive)
same,response,[11],1.06% (inactive)
same,inhibition,[12],-8.61% (inactive)
same,response,[13],0.14% (inactive)
same,binding (% of control),[14],95.4% (inactive)
same,inhibition,[15],-1.6% (inactive)
same,inhibition,[16],0.6% (inactive)
same,inhibition,[17],9.9% (inactive)
same,efflux inhibition (fraction of control),[18],0.3 (inactive)
same,inhibition,[19],7% (inactive)
same,differentiation response,[20],-3.28% (inactive)
CCN(CC)c1ccc(C=C2C(=O)NC(=S)NC2=O)cc1,GFP response vs DMSO,[1],94.7% (inactive)
same,GFP response vs DMSO,[1]; [21],90.2%
same,GFP response vs DMSO,[1]; [22],90%
same,GFP response relative to DMSO,[2],128% (inactive)
same,GFP response relative to DMSO,[2]; [23],116%
same,GFP response relative to DMSO,[2]; [24],131%
same,"GFP response, % of DMSO",[3],94.4% (inactive)
same,"GFP response, % of DMSO",[3]; [21],95.8%
same,"GFP response, % of DMSO",[3]; [22],84.8%
O=C1NC(=O)C(=Cc2ccc(Sc3ccccc3)o2)C(=O)N1,GFP response vs DMSO,[1],103% (inactive)
same,GFP response vs DMSO,[1]; [21],93.1%
same,GFP response vs DMSO,[1]; [22],89.2%
same,GFP response relative to DMSO,[2],140% (inactive)
same,GFP response relative to DMSO,[2]; [23],107%
same,GFP response relative to DMSO,[2]; [24],148%
same,"GFP response, % of DMSO",[3],91.2% (inactive)
same,"GFP response, % of DMSO",[3]; [22],77.2%
O=C1NC(=O)N(CCC2=CCCCC2)C(=O)/C1=C/c1cccs1,GFP response vs DMSO,[1],98.4% (inactive)
same,GFP response vs DMSO,[1]; [21],97.9%
same,GFP response vs DMSO,[1]; [22],97.6%
same,GFP response relative to DMSO,[2],134% (inactive)
same,GFP response relative to DMSO,[2]; [23],128%
same,GFP response relative to DMSO,[2]; [24],138%
same,"GFP response, % of DMSO",[3],91.2% (inactive)
same,"GFP response, % of DMSO",[3]; [21],93.6%
same,"GFP response, % of DMSO",[3]; [22],86.7%
CCCCn1c(=O)c(C(=O)Nc2ccsc2C(=O)OC)c(O)c2ccccc21,GFP response vs DMSO,[1],101% (inactive)
same,GFP response vs DMSO,[1]; [21],94.9%
same,GFP response vs DMSO,[1]; [22],100%
same,GFP response relative to DMSO,[2],94.4% (inactive)
same,GFP response relative to DMSO,[2]; [23],95.9%
same,GFP response relative to DMSO,[2]; [24],94.1%
same,"GFP response, % of DMSO",[3],95.9% (inactive)
same,"GFP response, % of DMSO",[3]; [21],93.8%
same,"GFP response, % of DMSO",[3]; [22],95.6%
